29 compounds from PubChem BioAssay (NCI) can be followed below.

Common to all, as to test: NCI-60 one-dose screen, 48 h (100 = growth as untreated, 0 = no growth, -100 = all killed)
What all share (conditions): 10 µM unless noted

Test [1] relates to T-47D breast.
Test [2] has as its system BT-549 breast.
The test system of test [3] is MDA-MB-435 melanoma.
For test [4], the system named is SW-620 colon.
Test [5] relates to MCF7 breast.
In test [6] the test system is HCT-116 colon.
Test [7] concerns HCC-2998 colon.
In test [8] the test system is KM12 colon.

The panel holds about 83,000 compounds, 20% with a hit somewhere; the sample as a whole holds those more often.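 48-hour exposure, single concentration, 96-well plates; percent growth endpoint where 0 means no net growth. Active: below 10.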 A number with no mark means an inactive call. Active and inactive are the calls of the source.

As to `COc1cc(/C=C\C(=O)O)ccc1OCc1ccccc1`, the growth in test [1] was 82.1%; in test [2], 112%; in test [3] it was 119%; in test [4] it was 105%; in test [5], 96%; in test [6], 95.2%. For the same compound, the growth in test [7] and in test [8] was 104% throughout.
`C#CCNC(=O)[C@H](Cc1ccccc1)NC(=O)[C@]12CC[C@@H](C(=C)C)[C@@H]1[C@H]1CC[C@@H]3[C@@]4(C)CCC(=O)C(C)(C)[C@@H]4CC[C@@]3(C)[C@]1(C)CC2`: the growth is 49.8% in test [1]; 104% in test [2]; 85% in test [3]; 64.8% in test [4]; 56% in test [5]; 35.3% in test [6]. Besides, the growth in test [7] is 80.8%; in test [8] it was 61.5%.
Regarding `C=C1C(=O)O[C@H]2[C@H]1CC/C(COC(=O)NCc1c[nH]c3ccc(F)cc13)=C\CC[C@@]1(C)O[C@@H]21`, the growth in test [1] was -58.3% (active); in test [2], -51.6% (active); in test [3], -63.5% (active); in test [4], -72.4% (active); in test [5], 22.4%; in test [6], -86.7% (active). The growth was 68.3% in test [7] and 33.5% in test [8].
Take `CC(C)(C)c1ccc(NS(=O)(=O)c2ccc3nc(NC(=O)c4cnccn4)[nH]c3c2)cc1`: the growth in test [1] is 25.6%; in test [2] it was 26.6%; in test [3] it was -41% (active); in test [4] it was 18.1%; in test [5] it was 18%; in test [6] it was 25.4%. Also, the growth in test [7] is 70.2%; in test [8], 16.6%.
With `O=C(CCN1CCCC1)Nc1ccc2c(NCCc3ccccc3)c3ccccc3nc2c1`, the growth in test [1] was 1.89% (active); in test [2], -15.3% (active); in test [3], -92.1% (active); in test [4], -44.9% (active); in test [5], -19.4% (active); in test [6] it was -38.2% (active). For the same compound, the figures for the growth in test [7] and in test [8] were -56.8% (active) and -15.6% (active), respectively.
Regarding `CCCCCN1C=C/C(=C\C(=O)N2CCCc3ccccc32)c2ccccc21`, the growth was 68.2% in test [1]; 79.7% in test [2]; 97% in test [3]; 88.8% in test [4]; 91% in test [5]; 66.5% in test [6]. The growth in test [7] was 102%; in test [8] it was 90.4%.
As to `O=C(c1nc2ccccc2[nH]1)C1C(c2ccc(Br)cc2)C2CC3CCCC[C@H]3N2[C@@]12C(=O)Nc1cc(Cl)ccc12` (some centres not stated), the growth in test [1] was 29.1%; in test [2] it was 71.6%; in test [3], 23.7%; in test [4], 31.2%; in test [5], 16%; in test [6], 21.1%. Besides, the figures for the growth in test [7] and in test [8] were 39.7% and 37.9%, respectively.
`O=C(/C(=C\c1ccc([N+](=O)[O-])cc1)S(=O)Cc1ccc(Cl)cc1)c1ccc(Cl)cc1` (configuration not stated): the growth in test [1] was 51.6%; in test [2], 94.6%; in test [3], 82.6%; in test [4], 28%; in test [5] it was 49%; in test [6], 4.9% (active). In addition, the growth in test [7] is 80.4%; in test [8], 73.8%.
As for `O=C(Nc1ccc(-c2ccc3c(c2)NC(=O)/C3=C\c2ccc[nH]2)cc1)NC1CC1`, the growth was 32.1% in test [1]; 103% in test [2]; 98.6% in test [3]; 103% in test [4]; 15.8% in test [5]; 96.6% in test [6]. Further, the growth in test [7] was 107%; in test [8], 19.1%.
Consider `CCNc1nc2cc(Nc3ccnc4cc(Cl)ccc34)ccc2o1`, for which the growth in test [1] is 66.4%; in test [2] it was 81.4%; in test [3] it was 9.8% (active); in test [4], 54.9%; in test [5], 40.8%; in test [6] it was 42.3%. Also, the growth in test [7] was 68.7%; in test [8], 38%.
In the case of `COc1cc2c(c(OC)c1OC)CCC(c1cccc(NC(=O)c3cccc(Br)c3)c1)O2` (configuration not stated), the growth was 72.5% in test [1]; 103% in test [2]; 87.4% in test [3]; 93.2% in test [4]; 89% in test [5]; 72.2% in test [6]. The growth is 99.7% in test [7] and 95.2% in test [8].
Take `Cc1nc(N)nc(N[C@@H](C)c2nc3cccc(NCc4ccc(C(=O)NO)cc4)c3c(=O)n2-c2ccccc2)n1`: the growth in test [1] is 22.3%; in test [2] it was 99%; in test [3], 64.7%; in test [4], 49.5%; in test [5], 74.9%; in test [6], 56.3%. The growth in test [7] was 98%; in test [8], 92.9%.
As to `CCOC(=O)Oc1c(OC)cc(C(=O)c2ccc(OC)c(OC(=O)CCl)c2OC)cc1OC`, the growth in test [1] is 36.2%; in test [2] it was 42.4%; in test [3], -35.9% (active); in test [4] it was 21.9%; in test [5], 16.6%; in test [6] it was 11.4%. In addition, the figures for the growth in test [7] and in test [8] were 43.3% and 21.9%, respectively.
For `Oc1ccc(OCCOc2ccc(O)cc2)cc1`, the growth in test [1] was 72.5%; in test [2] it was 54.7%; in test [3], 47.2%; in test [4] it was 50.2%; in test [5], 55.7%; in test [6] it was 55.9%. The results for the growth in test [7] and in test [8] were 47.1% and 29.2%, respectively.
Consider `O=C(Cc1ccccc1)NNc1nc(Cl)nc(N2CCN(C(c3ccccc3)c3ccccc3)CC2)n1`, for which the growth was 84.4% in test [1]; 99.3% in test [2]; 100% in test [3]; 82.3% in test [4]; 92.3% in test [5]; 80% in test [6]. The growth was 73.6% in test [7] and 97.5% in test [8].
`c1ccc(-c2cn3c(ccc4ccccc43)n2)cc1`: the growth in test [1] is 66.5%; in test [2] it was 63.6%; in test [3], -34.7% (active); in test [4], 22.8%; in test [5], 28.5%; in test [6], 35%. Moreover, the growth is 75.5% in test [7] and 23.4% in test [8].
As to `Cc1ccc(C(=O)/C(=C/c2ccc([N+](=O)[O-])cc2)SCc2ccc(Cl)cc2)cc1`, the growth is 65.2% in test [1]; 88.9% in test [2]; 78.1% in test [3]; -52.1% (active) in test [4]; 12.8% in test [5]; -59.9% (active) in test [6]. The figures for the growth in test [7] and in test [8] were 78.6% and 44.8%, respectively.
On to `Cc1ccc(NC(=O)c2cc(-c3nc4ccccc4s3)c(=O)n(NS(=O)(=O)c3ccc(Cl)cc3)c2N)cc1`, for which the growth in test [1] was 98.7%; in test [2] it was 115%; in test [3], 99.4%; in test [4], 111%; in test [5] it was 93.7%; in test [6], 95.6%. The values for the growth in test [7] and in test [8] were 118% and 98.8%, respectively.
For the compound `Cc1ccccc1NS(=O)(=O)c1cccc(C(=O)Nc2ccc(Br)cc2)c1`, the growth in test [1] is 25.8% [25 µM]; in test [2], 31.2% [25 µM]; in test [3] it was 28.3% [25 µM]; in test [4] it was 58.8% [25 µM]; in test [5], 30% [25 µM]; in test [6], 30.5% [25 µM]. The growth in test [7] is 67.3% [25 µM]; in test [8] it was 37.1% [25 µM].
For `O=S(=O)(NCCNc1nccc(-c2c(-c3cccc(F)c3)nc3sccn23)n1)c1ccc(Cl)cc1`, the growth in test [1] is 43.2%; in test [2] it was 71.3%; in test [3] it was 26.3%; in test [4], 59.6%; in test [5], 24.7%; in test [6], 34%. Moreover, the growth in test [7] is 83.4%; in test [8], 47.7%.
For the compound `NS(=O)(=O)c1ccc(CCn2c(SCC(=O)c3ccc(Cl)cc3)nc3ccccc3c2=O)cc1`, the growth in test [1] was 95.3%; in test [2], 99%; in test [3], 102%; in test [4], 103%; in test [5], 91.8%; in test [6] it was 97%. The growth in test [7] was 87.7%; in test [8] it was 102%.
`O=C(CCN1CCCC1)Nc1ccc2c(Nc3ccc(F)cc3)c3ccccc3nc2c1`: the growth in test [1] is 7.84% (active); in test [2], 51.2%; in test [3], -94.9% (active); in test [4], -25% (active); in test [5], -19.9% (active); in test [6], -54.2% (active). The growth in test [7] is -80.3% (active); in test [8] it was 0.928% (active).
For the compound `NS(=O)(=O)c1ccc(CCN2C(=O)c3cc(Cl)c(Cl)cc3C2=O)cc1`, the growth in test [1] is 98.4%; in test [2] it was 109%; in test [3], 108%; in test [4], 110%; in test [5], 98.6%; in test [6] it was 100%. Moreover, the growth in test [7] was 90.2%; in test [8], 100%.
For `COc1cc2c(c(O)c1Cl)C(=O)c1c(O)cc(C[C@H](C)O)cc1[C@H]2[C@H]1c2cc(C[C@H](C)O)cc(O)c2C(=O)c2c1cc(OC)c(Cl)c2O`, the growth is 10.5% in test [1]; 17.2% in test [2]; 11.3% in test [3]; 17.8% in test [4]; 7.74% (active) in test [5]; 9.53% (active) in test [6]. The growth in test [7] was 25.9%; in test [8], 11.2%.
Consider `N=C1C(c2nc3ccccc3s2)=C(O)CN1c1cc(Cl)cc(Cl)c1`, for which the growth was 97% in test [1]; 71.3% in test [2]; 41.6% in test [3]; 54.8% in test [4]; 148% in test [5]; 46.5% in test [6]. The growth in test [7] was 85.8%; in test [8] it was 64.7%.
Turning to `Cc1nc2ccc(Cl)cn2c1-c1nnc(SCc2ccc([N+](=O)[O-])cc2)o1`, the growth in test [1] is 79.8%; in test [2], 12.9%; in test [3], 61.2%; in test [4] it was 76.1%; in test [5], 55.2%; in test [6] it was 58.4%. Also, the growth in test [7] was 83.5%; in test [8], 72.9%.
For the compound `Brc1ccc2[nH]cc(-c3cncn3CCc3ccccc3)c2c1`, the growth in test [1] was 22.9%; in test [2] it was 41.3%; in test [3] it was 57.5%; in test [4], 72.2%; in test [5], 48.9%; in test [6] it was 43%. Further, the figures for the growth in test [7] and in test [8] were 72.5% and 68%, respectively.
In the case of `Cc1cc(Cl)nc(N(CCNc2ccnc3cc(Cl)ccc23)Cc2ccccn2)n1`, the growth was -19.6% (active) in test [1]; 75.4% in test [2]; 61.7% in test [3]; 56.6% in test [4]; 53.6% in test [5]; 17.3% in test [6]. In addition, the values for the growth in test [7] and in test [8] were 85.7% and 64.1%, respectively.
As to `N#Cc1c(NC(=O)NCc2ccccc2)sc2c1CCCCC2`, the growth in test [1] was 37.8%; in test [2], 26.2%; in test [3] it was -40.5% (active); in test [4], 21.5%; in test [5], 19.1%; in test [6] it was 8.9% (active). Besides, the growth in test [7] is 24.5%; in test [8] it was 12.6%.
